According to PubChem BioAssay (EPA / NIEHS):
Activity calls are given as the source filed them. Rule for the calls: active = hit-call score of the fitted dose curve at least 0.9, where 1 is the maximum; inactive = score below 0.9.

Columns and labels:
[1] = BSK_LPS_SRB: Viability Assessment in the BioMAP Diversity Plus: LPS Assay (AID 2283079); details: primary human HUVEC with PBMC;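 note: total protein by sulforhodamine B absorbance as a cytotoxicity measure; measured one day after compound addition; fitted in both directions against DMSO so loss or gain of signal counts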
Summary of the method: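 Overt cytotoxicity was gauged by sulforhodamine B total-protein staining in a primary human vascular endothelial and mononuclear cell co-culture 24 h post-dosing. Activity was fitted in both directions relative to DMSO.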

[2] = read-out: Interleukin-1 alpha (IL1a), IL1A (gene 3552); test: BSK_LPS_IL1a: BioMAP Diversity Plus: LPS Assay for Interleukin-1 alpha (IL1a) Biomarker Activity (AID 2283080); details: primary human HUVEC with PBMC; actives raise or lower the signal
Summary of the method: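 Measured: IL-1 alpha via ELISA at 24 h in LPS-activated human umbilical vein endothelium–PBMC co-culture. Baseline: DMSO, bidirectional fitting.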

[3] = read-out: Monocyte Chemoattractant Protein-1 (MCP1), CCL2 (gene 6347); test: BSK_LPS_MCP1: BioMAP Diversity Plus: LPS Assay for Monocyte Chemoattractant Protein-1 (MCP1) Biomarker Activity (AID 2283081); details: primary human HUVEC with PBMC; actives raise or lower the signal
Summary of the method: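 LPS-stimulated HUVEC/PBMC co-culture; chemical, 24 h; MCP-1 by ELISA; bidirectional fit vs DMSO; cytotoxicity via SRB (0.1% stain, 10% TCA fix, 560 nm) in parallel wells.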

[4] = BSK_LPS_PGE2: BioMAP Diversity Plus: LPS Assay for Prostaglandin E2 (PGE2) Biomarker Activity (AID 2283082); details: primary human HUVEC with PBMC; actives raise or lower the signal;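 for AC50: secreted prostaglandin E2 measured by ELISA in LPS-stimulated co-culture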
Summary of the method: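 HUVEC plus PBMC co-culture stimulated with LPS; secreted PGE2 quantified by ELISA 24 h after chemical dosing. Activity fitted bidirectionally against DMSO as negative control and baseline; parallel SRB total-protein staining served as cytotoxicity check.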

[5] = read-out: Macrophage colony-stimulating factor (MCSF), CSF1 (gene 1435); test: BSK_LPS_MCSF: BioMAP Diversity Plus: LPS Assay for Macrophage colony-stimulating factor (MCSF) Biomarker Activity (AID 2283083); details: primary human HUVEC with PBMC; actives raise or lower the signal
Summary of the method: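 Compound is added to a human vascular primary co-culture of umbilical vein endothelium and blood mononuclear cells. After 24 h, M-CSF is quantified by ELISA. Signal changes are fitted in both directions against DMSO.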

[6] = read-out: Tissue Factor, F3 (gene 2152); test: BSK_LPS_TissueFactor: BioMAP Diversity Plus: LPS Assay for Tissue Factor Biomarker Activity (AID 2283084); details: primary human HUVEC with PBMC; actives raise or lower the signal
Summary of the method: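 In this co-culture system of umbilical vein endothelium with PBMC, stimulated with LPS, cell-surface CD142 is detected by ELISA at 24 h. Endpoint values derive from bidirectional fitting, DMSO serving as baseline.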

[7] = read-out: Tumor necrosis factor (Homo sapiens) (UniProt P01375); test: BSK_LPS_TNFa: BioMAP Diversity Plus: LPS Assay for Tumour Necrosis Factor alpha (TNFa) Biomarker Activity (AID 2283085); details: primary human HUVEC with PBMC; actives raise or lower the signal;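 for AC50: TNFa protein level quantified by ELISA in the co-culture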
Summary of the method: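 Human umbilical vein endothelial cells co-cultured with PBMC were exposed to test chemical and TNFa measured by ELISA 24 h after dosing. Bidirectional curve fitting was done relative to DMSO as negative control and baseline.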

[8] = read-out: Vascular cell adhesion molecule 1 (VCAM1), VCAM1 (gene 7412); test: BSK_LPS_VCAM1: BioMAP Diversity Plus: LPS Assay for Vascular cell adhesion molecule 1 (VCAM1) Biomarker Activity (AID 2283086); details: primary human HUVEC with PBMC; actives raise or lower the signal
Summary of the method: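 Human umbilical vein endothelial cells co-cultured with peripheral blood mononuclear cells under LPS stimulation were exposed to test chemical for 24 h. VCAM-1 levels were then measured by ELISA, with bidirectional curve fitting relative to DMSO as negative control and baseline.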

[9] = read-out: CD38, CD38 (gene 952); test: BSK_SAg_CD38: BioMAP Diversity Plus: SAg Assay for CD38 Biomarker Activity (AID 2283087); details: primary human HUVEC with PBMC; actives raise or lower the signal
Summary of the method: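 Fluorescence ELISA of cell-surface CD38 served as the read-out, with either increase or decrease fitted against DMSO controls. Cells were a human umbilical vein endothelium plus PBMC co-culture under SEB/TSST-1 stimulation, measured 24 h after dosing.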

[10] = read-out: CD40, CD40 (gene 958); test: BSK_SAg_CD40: BioMAP Diversity Plus: SAg Assay for CD40 Biomarker Activity (AID 2283088); details: primary human HUVEC with PBMC; actives raise or lower the signal
Summary of the method: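 Fluorescence ELISA read-out of CD40 from umbilical vein endothelium plus peripheral blood mononuclear cells, sampled 24 h after dosing. Values come from bidirectional curve fitting with DMSO as baseline.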

Chain of Tumor necrosis factor (Homo sapiens) (P01375 whole entry, looked up): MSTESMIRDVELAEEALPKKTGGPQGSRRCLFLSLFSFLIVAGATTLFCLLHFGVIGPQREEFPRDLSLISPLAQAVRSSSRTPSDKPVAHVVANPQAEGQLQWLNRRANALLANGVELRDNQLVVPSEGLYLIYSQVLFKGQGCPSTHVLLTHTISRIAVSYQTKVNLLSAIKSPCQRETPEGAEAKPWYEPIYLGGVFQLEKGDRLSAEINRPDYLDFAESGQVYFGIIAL

| SMILES | outcome [1] | outcome [2] | outcome [3] | AC50 [4] | outcome [5] | outcome [6] | outcome [7] | outcome [8] | outcome [9] | outcome [10] | outcome [4] | AC50 [7] | AC50 [10] | AC50 [5] | AC50 [9] | AC50 [1] | AC50 [2] | AC50 [8] |
| --- | --- | --- | --- | --- | --- | --- | --- | --- | --- | --- | --- | --- | --- | --- | --- | --- | --- | --- |
| CC(C)(C)c1ccc(O)cc1 | inactive | inactive | inactive | 3.65 µM (active) | inactive | inactive | inactive | inactive | inactive | inactive |  |  |  |  |  |  |  |  |
| COP(N)(=S)OC | inactive | inactive | inactive |  | inactive | inactive | inactive | inactive | inactive | inactive | inactive |  |  |  |  |  |  |  |
| Nc1cc2c3c(c1)C(c1ccccc1)=N[C@@H](NC(=O)c1cccnc1)C(=O)N3CC2 | inactive | inactive | inactive |  | inactive | inactive |  | inactive | inactive |  | inactive | 1.46 µM (active) | 3.97 µM (active) |  |  |  |  |  |
| O=C(O)C=CC(F)(C(F)(F)F)C(F)(F)F | inactive | inactive | inactive |  | inactive | inactive | inactive | inactive | inactive | inactive | inactive |  |  |  |  |  |  |  |
| CCOP(=S)(Oc1ccc([N+](=O)[O-])cc1)c1ccccc1 (centres undefined) | inactive | inactive | inactive |  |  | inactive |  | inactive |  |  | inactive | 2.84 µM (active) | 14 µM (active) | 13.7 µM (active) | 14.2 µM (active) |  |  |  |
| N#Cc1cc([N+](=O)[O-])ccc1N | inactive | inactive | inactive |  | inactive | inactive | inactive | inactive | inactive | inactive | inactive |  |  |  |  |  |  |  |
| CCOP(=S)(OCC)SCSCC | inactive | inactive | inactive |  | inactive | inactive | inactive | inactive | inactive | inactive | inactive |  |  |  |  |  |  |  |
| O=[N+]([O-])c1ccccc1 | inactive | inactive | inactive |  | inactive | inactive | inactive | inactive | inactive | inactive | inactive |  |  |  |  |  |  |  |
| Cc1c([N+](=O)[O-])cc2c(c1[N+](=O)[O-])C(C)(C)CC2(C)C | inactive | inactive | inactive |  | inactive | inactive | inactive | inactive | inactive | inactive | inactive |  |  |  |  |  |  |  |
| N#Cc1c(-c2ccc(Cl)cc2)[nH]c(C(F)(F)F)c1Br |  |  | inactive | 0.949 µM (active) | inactive | inactive |  |  |  |  |  | 0.016 µM (active) | 0.34 µM (active) |  | 0.343 µM (active) | 3.97 µM (active) | 1.36 µM (active) | 3.97 µM (active) |
| c1ccc(OP(Oc2ccccc2)Oc2ccccc2)cc1 | inactive | inactive | inactive |  | inactive | inactive | inactive | inactive | inactive | inactive | inactive |  |  |  |  |  |  |  |
| O=P(OCC(Br)CBr)(OCC(Br)CBr)OCC(Br)CBr (centres undefined) | inactive | inactive | inactive |  | inactive | inactive | inactive | inactive | inactive | inactive | inactive |  |  |  |  |  |  |  |
| NC(=O)C(F)(F)C(F)(F)F | inactive | inactive | inactive |  | inactive | inactive | inactive | inactive | inactive | inactive | inactive |  |  |  |  |  |  |  |
| ClC(Cl)(Cl)c1ccccc1 | inactive | inactive | inactive |  | inactive | inactive | inactive | inactive | inactive | inactive | inactive |  |  |  |  |  |  |  |
| CCOP(=S)(NC(C)C)Oc1ccccc1C(=O)OC(C)C (centres undefined) | inactive | inactive | inactive |  | inactive | inactive |  | inactive | inactive | inactive | inactive | 4.8 µM (active) |  |  |  |  |  |  |
| CCOc1ccc(C(C)(C)COCc2cccc(Oc3ccccc3)c2)cc1 | inactive |  | inactive |  | inactive | inactive |  | inactive | inactive | inactive | inactive | 1.15 µM (active) |  |  |  |  |  |  |
| O=[N+]([O-])c1ccc(Cl)c(Cl)c1 | inactive | inactive | inactive |  | inactive | inactive | inactive | inactive | inactive | inactive | inactive |  |  |  |  |  |  |  |
| CCOP(=S)(OCC)SCSc1ccc(Cl)cc1 | inactive |  | inactive |  |  | inactive | inactive |  |  |  | inactive |  | 9.34 µM (active) | 18.7 µM (active) | 20 µM (active) |  | 5.31 µM (active) | 13.2 µM (active) |
| CCNc1nc(Cl)nc(NC(C)(C)C)n1 | inactive | inactive | inactive |  | inactive | inactive |  | inactive |  |  | inactive | 5.47 µM (active) | 20 µM (active) |  | 7.93 µM (active) |  |  |  |
| O=C(O)C(F)(F)C(F)(F)C(=O)O | inactive | inactive | inactive |  | inactive | inactive | inactive | inactive | inactive | inactive | inactive |  |  |  |  |  |  |  |
| CCOS(=O)(=O)OCC | inactive | inactive | inactive |  | inactive | inactive | inactive | inactive | inactive | inactive | inactive |  |  |  |  |  |  |  |
